# Sampled rows, rich in hits. Any-hit rate of the full collection: about 3.6%.
# BoNT A protease = blocks Botulinum neurotoxin A light chain protease; inhibition, % at 10 µM; multiplex microsphere protease substrate cleavage, flow cytometry; actives 0.17% (n = 360,000); further: plate controls were buffer without enzyme for full effect and enzyme alone for no effect
# Anthrax LF inh2 = anthrax lethal factor protease inhibition. multiplex microsphere protease cleavage assay, LF. inhibition, % at 10 µM. actives 0.12% (n = 360,000). AID 588501; further: plate controls were buffer without enzyme for full effect and enzyme alone for no effect
# BoNT-F LC inh = BoNT F light chain protease inhibition. Multiplex microsphere protease cleavage assay, flow cytometry. inhibition, % at 10 µM. actives 0.22% (n = 360,000). AID 588497; in the data active means inhibition above about 35%, passing the limit was not always enough; inconclusive means no clear call, values can overlap the other calls; further: plate controls were buffer without enzyme for full effect and enzyme alone for no effect
# MazF activator = increases E. coli MazEF RNase cleavage of RNA; P0AE70; FAM/BHQ RNA-DNA oligo cleavage fluorescence, 5 h; activation, % at 20 µM; actives 0.32% (n = 350,000); AID 504720; in the data active means activation above about 50%
# Target sequence (P0AE70 whole entry, looked up): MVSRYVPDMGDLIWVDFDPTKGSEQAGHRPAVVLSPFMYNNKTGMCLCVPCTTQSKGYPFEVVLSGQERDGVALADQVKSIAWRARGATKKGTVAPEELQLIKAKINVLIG
# Bead autofluor = flagged as autofluorescent in microsphere protease counterscreen; compound autofluorescence counterscreen, microsphere flow cytometry; active compounds read high; fluorescence intensity (concentration not given with the values); actives 3.1% (n = 360,000); AID 624483; in the data active means fluorescence intensity above about 16000; inconclusive means no clear call, values can overlap the other calls
# An asterisk follows results filed as active; ? = inconclusive; nt = not tested or not shown. Unless noted, no stated cut-off is given here; in the data, active means inhibition above about 30%; inconclusive means no clear call, values can overlap the other calls; inactive means below that.
SMILES,BoNT A protease,Anthrax LF inh2,BoNT-F LC inh,MazF activator,Bead autofluor
Cc1ccc(-c2nc3sc4c(c3c(=O)n2N)CC(C)(C)OC4)cc1,-2,2,-2,6,11003
COc1ccc(NC(=O)c2cccnc2C(=O)O)c(OC)c1,8,4,10,7,20348*
Cc1cc(C(=O)Nc2ccc(S(=O)(=O)Nc3nccs3)cc2)c(C)o1,-2,-2,-3,5,24552*
C=CCn1c(COC)nnc1SCC(=O)c1ccc(F)cc1,?,-4,-2,0,16919*
N=c1c(S(=O)(=O)c2ccc(Cl)cc2)cc2c(=O)n3ccccc3nc2n1Cc1cccnc1,1,-2,4,81*,4951
COC(=O)[C@@H]1Cc2c([nH]c3ccccc23)C(C)(C)N1C(=O)CCl,0,6,7,-2,3477
Cc1cc2c3c(c1)C1(SCC(=O)N1c1ccc(F)cc1)C(=O)N3C(C)(C)CC2C (configuration not stated),-8,-4,-10,4,18092*
Cc1cc2c3c(c1)C1(C(=O)N3C(C)(C)CC2C)C(C#N)=C(N)Oc2n[nH]c(C)c21 (configuration not stated),?,2,1,-10,21117*
CN(C)S(=O)(=O)c1ccc2c(c1)nc(CCC(=O)NCC1CCCCC1)n2C,0,-4,-7,-1,5528
CCOC(=O)CSc1nnc(-c2ccc(NS(=O)(=O)c3ccc(C)cc3)cc2)o1,0,-2,-1,-1,20276*
COc1ccccc1COCC(O)CNCC1(N2CCCCC2)CCCCC1 (configuration not stated),0,-5,1,16,22309*
N=c1n(CC(=O)c2ccc([N+](=O)[O-])cc2)c2ccccc2n1Cc1ccc(Cl)cc1,3,0,-2,178*,2670
C=C1CCN([C@@H](Cc2ccccc2)C(=O)NCc2ccc(Cl)cc2)S(=O)(=O)c2ccccc21,0,-5,-10,0,4056
COC(=O)c1cc2occc2n1Cc1ccc(Cl)cc1,1,-6,-1,-14,22264*
CCCCc1c(O)nc(N2CCN(Cc3ccccc3)CC2)[nH]c1=O,2,0,4,7,21940*
Cc1cc2nc(-c3ccccc3)c(Cc3cccc(F)c3)n2c(C)c1Br,3,5,-8,nt,5507
O=C(c1ccc(Br)c(S(=O)(=O)N2CCCCC2)c1)N1CCCCC1,0,-4,-4,4,5904
O=C(O)Cn1nc2ccccc2n1,?,-4,-3,3,22940*
c1ccc2c(c1)oc1c(Nc3ccc4c(c3)OCO4)ncnc12,0,4,-5,4,2438
CCC(C)N(CC(=O)NCc1ccc(OC)cc1)C(=O)c1csnn1 (configuration not stated),?,-15,8,6,16830*
CNc1ncnc(NC)c1[N+](=O)[O-],0,-1,-7,-5,3053
COc1ccc2[nH]c(=O)c(CN(Cc3cccnc3)C(=O)Nc3ccccc3)cc2c1,-3,-4,-5,4,23007*
CC(=O)N1CCN(c2cc(N3CCc4ccccc4C3)c(F)cc2[N+](=O)[O-])CC1,-5,-4,-8,7,17226*
Cc1ccc(S(=O)(=O)/C(C#N)=C/c2c(N3CCC(C(N)=O)CC3)nc3c(C)cccn3c2=O)cc1,3,12,10,-12,8291
C#CCNC(=O)c1cc2c(Br)ccc(Br)c2nc1N,8,14,7,nt,5567
SMILES,BoNT A protease,Anthrax LF inh2,BoNT-F LC inh,MazF activator,Bead autofluor
CCCn1c(=O)c2ccccc2n2c(SCC(=O)NCc3cccs3)nnc12,2,5,34,5,3805
NC(=O)C1CCN(Cc2nnnn2Cc2ccco2)CC1,0,-1,16,-4,3240
COc1ccccc1C(=O)Nc1ccc2c(c1)nc(CCNC(C)=O)n2C,-3,-1,-1,-1,21508*
CC(C)(C)OC(=O)N1CCN(C(=O)c2[nH]cnc2C(=O)Nc2ccccc2F)CC1,0,-2,-8,-5,3756
CCCCn1nnnc1C(c1cc2ccccc2o1)N1CCN(CCN(C)C)CC1 (configuration not stated),0,0,3,nt,7331
CCCCOC(=O)c1ccc(NC(=O)C(=O)CC(=O)c2ccc(OC)cc2)cc1,3,-9,3,6,3912
CC1(C)CC(=O)c2cc(C(=O)O)c(=O)n(-c3ccccc3)c2C1,0,2,10,-2,8750
NC(=O)CSc1nnc(-c2cc(-c3cccs3)nc3ccccc23)o1,0,0,1,59*,2478
COc1cc2c3nnc(-c4ccc(F)cc4)c-3cn(Cc3ccc(F)cc3)c2cc1OC,2,0,-4,118*,6354
CCCN1CCN(C(=O)c2ccc3[nH]c(C)c(C)c3c2)CC1,0,4,1,5,3636
CCCCn1c(CCC(=O)O)nc2cc(S(=O)(=O)N3CCCC3)ccc21,1,-4,-8,12,3072
CCOC(=O)Cn1nnnc1CN(Cc1cccs1)Cc1cc2cc(C)cc(C)c2[nH]c1=O,-1,4,-1,-4,23938*
COc1cc(NC(=O)CCCNC(=O)Cn2cnc3sc4c(c3c2=O)CCCC4)cc(OC)c1OC,2,-2,-3,-7,3943
COc1ccc(CNC(=O)C2(C)Cc3c(-c4ccc5c(c4)OCO5)ccnc3O2)cc1OC (configuration not stated),0,-2,0,nt,3853
Cc1cccnc1NC(=O)Nc1cccs1,?,-6,-3,4,22281*
Nc1nonc1-n1nnc(C(=O)N/N=C/c2ccc3c(c2)OCO3)c1CSc1ccccc1,-2,0,-2,72*,4245
Cc1cc(NS(=O)(=O)c2ccc(NC(=O)C(C)Oc3cc(C)c(Cl)c(C)c3)cc2)no1 (configuration not stated),2,0,-6,6,5897
CC(=O)c1cccc(NC(=O)CSCc2ccccc2)c1,0,0,-3,-1,16402*
CCCc1nc2scc(-c3ccccc3)c2c(=O)n1N,-2,-1,0,5,23965*
COc1ccc(S(=O)(=O)N(C)c2ccc(C(=O)NCCC(C)C)cc2)cc1,?,0,4,-10,19593*
Cc1ccc(-c2cn3cccnc3n2)cc1,-1,-4,-10,10,4386
CCOC(=O)/C(C(N)=NCC(C)C)=C(/O)c1ccccc1,1,-2,-8,1,3296
O=C(c1ccc2c(=O)n3c(nc2c1)CCCCC3)N1CCN(C(c2ccccc2)c2ccccc2)CC1,0,4,-1,-9,23040*
O=C(Nc1ccsc1C(=O)N1CCCCCC1)c1ccccc1,-1,0,-2,-6,16715*
CCN(C(=O)CN1C(=O)COc2ccc(S(=O)(=O)N3CCCCCC3)cc21)c1cccc(C)c1,1,0,2,7,5240
CCCCNC(=O)C1(C)CCN1C(=O)c1ccc2ccccc2n1 (configuration not stated),0,1,-9,nt,3571
Cc1ccc(OCc2ccc(C(=O)Nc3c(C)nn(Cc4c(F)c(F)c(F)c(F)c4F)c3C)o2)c([N+](=O)[O-])c1,0,-1,-2,1,23883*

# Screens (PubChem)
